# Reference: publication PMC7819943, “Rice protein-binding microarrays: a tool to detect cis-acting elements near promoter regions in rice”
# Over roughly 68,000 sequences, “fluorescence intensity (a.u.)” has its median near 9,100; the highest 2% begin near 16,000. Only a selection was taken, and the highest values are over-represented in it overall.
# Biological target: OsWRKY34 (Oryza sativa, UniProt Q0JBA9 1-250)
# Experiment: protein-binding microarray (RPBM); PBS, 2% BSA, 51.3 ng/ul salmon testes DNA, 50 uM zinc acetate, 200 nM TF, 25 C, 1 h; high values mean tight binding
# Details: protein: recombinant; tags: N-terminal polyhistidine and DsRed monomer fusion (pET32a); label: CyDye5-dUTP incorporated in the synthesized complementary strand; 3' TTTTT single-stranded linker to array surface; dsDNA, one strand shown
# Procedure, shortened: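 Using Ni–NTA, transcription factors fused N-terminally to polyhistidine and DsRed were purified after expression in E. coli BL21-CodonPlus. These were incubated at 200 nM with a blocked, double-stranded custom Agilent array for 1 h at 25 °C in a buffer containing 50 µM zinc acetate, and the array was washed. The binding signal is per-feature fluorescence intensity (arbitrary units) on an Axon 4000B scanner.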
# Chain of OsWRKY34 (Q0JBA9 entry or part of it): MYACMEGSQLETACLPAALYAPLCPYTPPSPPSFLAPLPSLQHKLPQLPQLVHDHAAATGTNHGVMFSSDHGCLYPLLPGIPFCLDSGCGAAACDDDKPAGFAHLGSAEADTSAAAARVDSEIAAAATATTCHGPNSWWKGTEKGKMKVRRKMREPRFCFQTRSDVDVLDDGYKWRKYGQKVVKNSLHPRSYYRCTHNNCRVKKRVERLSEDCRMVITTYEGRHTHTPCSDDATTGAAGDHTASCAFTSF
row,Sequence,binding signal
1,GGTGCGTGGGTGGTGGTCTTTTTCTTTTTCCTAGTTACGACGGAGTCACCTAGTGCAG,29400 fluorescence intensity (a.u.)
2,ACCTGTATTTGTCATTATTTAGTGGACTCTGCTTAGTTCTCGGAGTCACCTAGTGCAG,19300 fluorescence intensity (a.u.)
3,ATAAACATTGACTCGCCGGAGTAGTTTTGAAACGTTTGACCGGAGTCACCTAGTGCAG,9180 fluorescence intensity (a.u.)
4,AATATATGACGCCGTTAACTTTTCGAACAACATTTGACTACGGAGTCACCTAGTGCAG,9760 fluorescence intensity (a.u.)
5,GTTTTGACTTTGGTCAAAGTCAAACTAATTCAAGTTAGACCGGAGTCACCTAGTGCAG,17600 fluorescence intensity (a.u.)
6,CTAGTTGCTCCTAACTTGGCCTACTGTCCTCCATCTCCAACGGAGTCACCTAGTGCAG,9280 fluorescence intensity (a.u.)
7,CACCAAGCAGTCCCCTGTGTTCATCTTCTGAAGTCTGATTCGGAGTCACCTAGTGCAG,8360 fluorescence intensity (a.u.)
8,GCACCAACCATCTCACCCGTCCGACGTGGCAGCAGCAACCCGGAGTCACCTAGTGCAG,8770 fluorescence intensity (a.u.)
9,TCCTGTTTAAAGTTTTTTTTTGTGATTTTTAGATAAAAAACGGAGTCACCTAGTGCAG,9030 fluorescence intensity (a.u.)
10,ACCAGCTTTCTTTCTCGTGCTTTCCTCTTCTTCTTTTTTTCGGAGTCACCTAGTGCAG,10900 fluorescence intensity (a.u.)
11,TCAGCTATCATAGTCTTCTAGAATGCTCTTCTTGTCAGATCGGAGTCACCTAGTGCAG,8220 fluorescence intensity (a.u.)
12,GTGTTTTTTCTTCATTTGTCCCGTAATAAATTTATTTTTTCGGAGTCACCTAGTGCAG,12500 fluorescence intensity (a.u.)
13,CCATCATATTTGACTATTTTCAGGTGTTAGTTTGGACGATCGGAGTCACCTAGTGCAG,9210 fluorescence intensity (a.u.)
14,GTGGGCATGATTTTCTTCTGTTTTCTCGTTTTAATTTTTTCGGAGTCACCTAGTGCAG,20100 fluorescence intensity (a.u.)
15,TCTCTCTCTCGTCGTCTCGCGTCTCTTCTCTCAACCGCGACGGAGTCACCTAGTGCAG,13800 fluorescence intensity (a.u.)
16,GTGGCGTCAAAGTATTGAGGGCGGGGATGCGGCCACCGTACGGAGTCACCTAGTGCAG,8640 fluorescence intensity (a.u.)
17,AAATGTATTTATTTTTTTTCTACTCCCTCCGCCCCTTAATCGGAGTCACCTAGTGCAG,8590 fluorescence intensity (a.u.)
18,GAGTACTCGTCCGGGGTTTTTAACTTTTTGCCACTTTTAACGGAGTCACCTAGTGCAG,9100 fluorescence intensity (a.u.)
19,GTGGGTGGTGGTTTTTTTTTCCTTTTTCCTGGTTACGACCCGGAGTCACCTAGTGCAG,23700 fluorescence intensity (a.u.)
20,TTCTGATATCTGGTCATATTTTTTTGAACAGGTAGCTATTCGGAGTCACCTAGTGCAG,27000 fluorescence intensity (a.u.)
21,GCTTGCTTTGTCACATGCAGTTTTACACCTTTTATTTCTCCGGAGTCACCTAGTGCAG,10400 fluorescence intensity (a.u.)
22,GTCGTTCGCTCTTTTATCCTTTTCGGACAATTTCACTTTCCGGAGTCACCTAGTGCAG,19200 fluorescence intensity (a.u.)

row,Sequence,binding signal
1,GATTCATCTTGCCCTCAAAGTTTCCTGCTTTGTTTGATCACGGAGTCACCTAGTGCAG,9520 fluorescence intensity (a.u.)
2,GAGTGGTGGAGGGTTGTGATTGGATGAGTAGTGGAGGTAGCGGAGTCACCTAGTGCAG,8760 fluorescence intensity (a.u.)
3,ATTTCCAAGCTCTCTTTGCAGTTACTCCTCGGTGTGCTCCCGGAGTCACCTAGTGCAG,8250 fluorescence intensity (a.u.)
4,GATAGGGTTAGGGTTAGGGTTTTCCCTGGTCCGCATCTTCCGGAGTCACCTAGTGCAG,9320 fluorescence intensity (a.u.)
5,GCCTTTTTAACTTGTGCGACCGGTGTTCCGGGATTTTGGGCGGAGTCACCTAGTGCAG,10900 fluorescence intensity (a.u.)
6,TCTTGTGTACGTTGTGTGTTGTCATTGTGTGTCTGTCTTACGGAGTCACCTAGTGCAG,17200 fluorescence intensity (a.u.)
7,GTAGGCTTTTGTTTCGGGTGGGATAATATCTTGGGGAAAGCGGAGTCACCTAGTGCAG,20700 fluorescence intensity (a.u.)
8,GGTCATACTCTCTTCGTCCCATTTAATGTACAATCATGCTCGGAGTCACCTAGTGCAG,8860 fluorescence intensity (a.u.)
9,CCTTCTATTTTTCCGTCACATCAAATGTTTGGACACATGTCGGAGTCACCTAGTGCAG,9670 fluorescence intensity (a.u.)
10,AGCCAGCCCAAAAGCCACGCCGTCCACTCCATCTCCGCCTCGGAGTCACCTAGTGCAG,8440 fluorescence intensity (a.u.)
11,TATCTAAATATTTGACGCCGTTGACTTTTTAAAACATGTTCGGAGTCACCTAGTGCAG,30900 fluorescence intensity (a.u.)
12,AGTAAGAGATCTCAAATTGATATGGGTTCTTGTTTTATATCGGAGTCACCTAGTGCAG,8150 fluorescence intensity (a.u.)
13,TAAAACGAATGGTCAAACGTTGGTCGAAAAGTCAACGGCGCGGAGTCACCTAGTGCAG,14400 fluorescence intensity (a.u.)
14,TAGCTACCTAAGCTTAGCTCACATTCTTCTCGCTTTCTCACGGAGTCACCTAGTGCAG,12000 fluorescence intensity (a.u.)
15,TCGCAGCAGCTGTTTTACCGGCTAGTTTTTTGCACACATCCGGAGTCACCTAGTGCAG,8600 fluorescence intensity (a.u.)
16,TTCACCCTCACTTTATTCATCTATAGTAGTTTCATCAGTTCGGAGTCACCTAGTGCAG,8060 fluorescence intensity (a.u.)
17,TCTCACTCTCTCACACACACACTCTCTCTCTCTGCTAGCTCGGAGTCACCTAGTGCAG,9820 fluorescence intensity (a.u.)
18,AAGTTTAATTTGTTATTTTTATTTTTATACGTCATCTTTTCGGAGTCACCTAGTGCAG,9760 fluorescence intensity (a.u.)
19,TCCCCTTCGCCCTTCGTCGTCGTCGTCGTCGTCGTTCGTCCGGAGTCACCTAGTGCAG,8050 fluorescence intensity (a.u.)
20,CGGTCTTTGCCAAATTCCCACTCCGCTTGGCTTTCTGGCCCGGAGTCACCTAGTGCAG,8250 fluorescence intensity (a.u.)
21,ATAAACATAAACTTCCAACATTTCCGTCACATCATTCTAACGGAGTCACCTAGTGCAG,8970 fluorescence intensity (a.u.)
22,GCTTCTACAATCGGATGGATTCACCATTGATTCTCGTTTTCGGAGTCACCTAGTGCAG,8940 fluorescence intensity (a.u.)

row,Sequence,binding signal
1,AATAGATGACGTTGTTGACTTTTTCTCATATGTTTGACCACGGAGTCACCTAGTGCAG,13000 fluorescence intensity (a.u.)
2,CTCCATTCTTGTTTGTTCCTTCTTTGCTTTCAGCTGCTTTCGGAGTCACCTAGTGCAG,15000 fluorescence intensity (a.u.)
3,AACGGTTGCAGCTCTAATTGAGGGCTTTGTTTAGTTCATGCGGAGTCACCTAGTGCAG,8640 fluorescence intensity (a.u.)
4,GCCGTTGACTTTTTCTCACATATTTGACCATTCGTCTTATCGGAGTCACCTAGTGCAG,45300 fluorescence intensity (a.u.)
5,AGCTGGATTACCCTTTATACATTTTACTTTAATCTCTTTGCGGAGTCACCTAGTGCAG,10900 fluorescence intensity (a.u.)
6,CTCGAGCGGCGGTGGGGATGGGGATGGGGCGGCGGCGACGCGGAGTCACCTAGTGCAG,17000 fluorescence intensity (a.u.)
7,TTGACTTTTGCTTGCACTGTTTGATTACTCGTCTTATTAACGGAGTCACCTAGTGCAG,8670 fluorescence intensity (a.u.)
8,ACCCACCATGCCACCCCACTCCTTCTTTAAACTTGTAAACCGGAGTCACCTAGTGCAG,9480 fluorescence intensity (a.u.)
9,CGGCAGTGTTCTTTTTTTTTTACACGCGTTTTTTTTTACACGGAGTCACCTAGTGCAG,10800 fluorescence intensity (a.u.)
10,TTCATCTCACGTACTGTTCTTTTGCCTCTCGCTAGCTCGTCGGAGTCACCTAGTGCAG,9220 fluorescence intensity (a.u.)
11,GGTTTTTTTCCCGCTTATCCCACTTCTAGTCTATCTTTTTCGGAGTCACCTAGTGCAG,19300 fluorescence intensity (a.u.)
12,GCACAGTGGGAGGCCCGCGTTCTTTTTTTTTCGCCGGTTTCGGAGTCACCTAGTGCAG,10000 fluorescence intensity (a.u.)
13,ATCGTTTGGGGTCATTTTCTGCGGTTTGGTGGTGTTGTGCCGGAGTCACCTAGTGCAG,11100 fluorescence intensity (a.u.)
14,ACTTCTACTCCTACTTCCCTGTGTGGCCCACAGCTAGATACGGAGTCACCTAGTGCAG,10300 fluorescence intensity (a.u.)
15,CGTTCTCTGTCTGTCCCGCACTCCCGCCTTTTGCCAAAGCCGGAGTCACCTAGTGCAG,9610 fluorescence intensity (a.u.)
16,TTTAACCTAAACCACATGTGAATTTCTTCTTATGTATTCCCGGAGTCACCTAGTGCAG,8700 fluorescence intensity (a.u.)
17,ATATGTCAAGTTTGGTGGATATAGTTGTTTGGCCTTTTACCGGAGTCACCTAGTGCAG,11700 fluorescence intensity (a.u.)
18,ATATTTATGTGCCAAATATTGTCAATTGTTCCTCTTGTTACGGAGTCACCTAGTGCAG,9080 fluorescence intensity (a.u.)
19,TGGCATTTTTTTTTTCTTGTGAAAAACCGACGAGAGGAAGCGGAGTCACCTAGTGCAG,8190 fluorescence intensity (a.u.)
20,TAGTGTTGGTTTGATTTTTATATCACTAGAGATGAACTAACGGAGTCACCTAGTGCAG,8560 fluorescence intensity (a.u.)
21,TCGCCATCGATCGATCGTCTCAACCTCAACCACATTATTGCGGAGTCACCTAGTGCAG,8550 fluorescence intensity (a.u.)
22,CTTGTACATCTGTCTTGCTAGAGTCTTTCACAAGATTACACGGAGTCACCTAGTGCAG,8080 fluorescence intensity (a.u.)

row,Sequence,binding signal
1,CGGGCTCTGGTTTTACCGAATAAATGCTCTGGGCCTAATACGGAGTCACCTAGTGCAG,8020 fluorescence intensity (a.u.)
2,GGGCTTGTTGGGGTTGCTGTGGTAGCCGGGAGGGAGGGGACGGAGTCACCTAGTGCAG,28500 fluorescence intensity (a.u.)
3,GTGTGTTGTTGTTCTTGTTTTGGTTCTTTTCTAGTAGTATCGGAGTCACCTAGTGCAG,8750 fluorescence intensity (a.u.)
4,TGGTGTGTTTTTTGGGATGTTTCGGTAGGTATTTTGTGATCGGAGTCACCTAGTGCAG,12000 fluorescence intensity (a.u.)
5,AGAGGGAGTATTATGTTTATGCTTTTAATTTTTCACTTTGCGGAGTCACCTAGTGCAG,9150 fluorescence intensity (a.u.)
6,TCGTTCCTTCCTGTTGTTTCCTTTTCTTTTCCTTTATTTTCGGAGTCACCTAGTGCAG,8070 fluorescence intensity (a.u.)
7,ACAAATGGTCAAACGTTGATAAAAAAGTCAACGGCGTCATCGGAGTCACCTAGTGCAG,20600 fluorescence intensity (a.u.)
8,TAAAACTAGTCATCCCTTCATTTTATATTATAAGTTGTTTCGGAGTCACCTAGTGCAG,8290 fluorescence intensity (a.u.)
9,GTACGCAACTTGTCCGCAGCCGCGACCCCGACCCGACCCGCGGAGTCACCTAGTGCAG,8200 fluorescence intensity (a.u.)
10,CGCCCAAGCTAGCTAGTGGCCATTATCCCATGGATATTTCCGGAGTCACCTAGTGCAG,8280 fluorescence intensity (a.u.)
11,AATTGGGAAAATTGGAACCGTGCCACTCCATCATGTTTTCCGGAGTCACCTAGTGCAG,8210 fluorescence intensity (a.u.)
12,GGTTTCCGTGGTGGGCCGGTTTGGGCTTTTCTTTTTTACACGGAGTCACCTAGTGCAG,18500 fluorescence intensity (a.u.)
13,GTTTACCATTGCATTCCCCGGTCCACGTGCATCAGTGCATCGGAGTCACCTAGTGCAG,9610 fluorescence intensity (a.u.)
14,CTCTGCTCAGTGCTGCTCACTGCCTCACTCACACTGTCACCGGAGTCACCTAGTGCAG,11000 fluorescence intensity (a.u.)
15,ACTACTTCCTCTGTTTCTAAATATTTGACGACGTTGATTTCGGAGTCACCTAGTGCAG,8050 fluorescence intensity (a.u.)
16,CGAGAGAGAGAGGGGAGGGTTTTGGGTTGTGCTTAGGTTTCGGAGTCACCTAGTGCAG,13100 fluorescence intensity (a.u.)
17,ACTCTATTTAGATATTTTCCCACGCATCCGTCTCCTCCTCCGGAGTCACCTAGTGCAG,9420 fluorescence intensity (a.u.)
18,CTTCTATTTTCTTTCTGCTCTTCTCTTCTCTTGTCTACTTCGGAGTCACCTAGTGCAG,10300 fluorescence intensity (a.u.)
19,ATCATCCATATCCAGCTATACTATACTACTCGATCCCTTCCGGAGTCACCTAGTGCAG,10200 fluorescence intensity (a.u.)
20,CCCCACATCTTTTGCTAGCATGCCCCTACCCATTCATATTCGGAGTCACCTAGTGCAG,10500 ± 300 fluorescence intensity (a.u.)
